Our source for the Potency and outcome values is PubChem BioAssay (Tox21).

In test [1] the target is Retinoic acid receptor RXR-alpha (Homo sapiens) (UniProt P19793). Description: qHTS assay to identify small molecule agonists of the RXR signaling pathway (AID 1159527; calls by dose curve; also: nearly all actives have a fitted effect of over 35% in size). The method, boiled down: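 16 hr incubation of compound-treated RXR-alpha-UAS-bla HEK 293T cells (2% charcoal-stripped FBS, 37 C) preceded a 2 hr room-temperature LiveBLAzer FRET substrate step and blue/green fluorescence measurement.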

The nature of test [2]: qHTS assay to identify small molecule agonists of the RXR signaling pathway - cell viability counter screen (AID 1159529).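 Also: HEK 293T cells carrying an RXR-alpha UAS beta-lactamase reporter; series mostly up to about 77 µM; nearly all actives have a fitted effect of over 50% in size.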 The method, boiled down:
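In this parallel viability measure, GeneBLAzer RXR-alpha HEK 293T cells (2% charcoal-stripped FBS) were given a 5 hr preincubation, treated with compounds 16 hr at 37 C, and read by CellTiter-Glo luminescence.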

The nature of test [3]: qHTS assay to identify small molecule antagonists of the retinoid acid receptor (RAR) signaling pathway - cell viability counter screen (AID 1159551). Also: nearly all actives have a fitted effect of over 35% in size. The method, boiled down: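 In this counter screen, the RARE-luciferase line C3RL4 was exposed for 6 h at 37 C and 5% CO2 to compounds with retinol at 1 uM final. Cellular ATP, read by luminescence, served as the viability measure.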

Test [4] is described as follows: qHTS assay to identify small molecule antagonists of the retinoic acid receptor (RAR) signaling pathway (AID 1159552; also: nearly all actives have a fitted effect of over 50% in size). The method, boiled down: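 C3RL4 RARE-luc cells, overnight plating; retinol 1 uM final added right after compound; 6 hr 37 C; luciferase read at 30 min RT.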
A short description of test [5]: qHTS assay to identify small molecule agonists of the retinoic acid receptor (RAR) signaling pathway (AID 1159553). The method, boiled down: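 In this cell-based screen, 1,000 C3RL4 cells per well were cultured overnight, dosed with test chemicals in DMSO for 6 hr, and assessed for RARE luciferase luminescence.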
A short description of test [6]: qHTS assay to identify small molecule antagonists of the estrogen related receptor (ERR) signaling pathway from Tox21 library - cell viability counter screen (AID 1224834). Also: nearly all actives have a fitted effect of over 30% in size. The method, boiled down:
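Counter screen run in ERR cells (2,000 cells/well): cells pre-incubated 6 h, then treated with compounds for 17.5 h at 37 C. Fluorescence was read 30 min after CellTiter-Fluor addition.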

Test [7] has as its target Luciferin 4-monooxygenase (Photinus pyralis) (UniProt P08659). The test can be described thus: qHTS assay to identify small molecule inhibitors of firefly luciferase (AID 1224835). Also: series mostly up to about 120 µM; nearly all actives have a fitted effect of over 25% in size. Put shortly: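 Inhibition of purified Photinus luciferase is measured by luminescence. Substrate levels (D-luciferin, ATP) sit at their KM values. Each compound is tested in a concentration series.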

Test [8] is described as follows: qHTS assay to identify small molecule agonists of the constitutive androstane receptor (CAR) signaling pathway - cell viability counter screen (AID 1224836). Also: series mostly up to about 92 µM; nearly all actives have a fitted effect of over 45% in size. The method, boiled down:
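Using CellTiter-Fluor, viability of HepG2 cells harbouring hCAR and CYP2B6-2.2kb was measured following 23 h incubation with a 15-concentration compound series plus PK11195 (0.75 uM final).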

Test [9] in a line: qHTS assay to identify small molecule antagonists of the constitutive androstane receptor (CAR) signaling pathway - cell viability counter screen (AID 1224837). Also: series mostly up to about 92 µM; nearly all actives have a fitted effect of over 45% in size. The method, boiled down: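 CITCO at 50 nM final was added alongside compounds (15 concentrations) to double-stable hCAR/CYP2B6-2.2kb HepG2 cells. Following 23 hr at 37 C, cell viability was quantified by CellTiter-Fluor fluorescence intensity.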

In test [10] the target is Nuclear receptor subfamily 1 group I member 3 (Homo sapiens) (UniProt Q14994). The test can be described thus: qHTS assay to identify small molecule antagonists of the constitutive androstane receptor (CAR) signaling pathway (AID 1224838). Also: nearly all actives have a fitted effect of over 40% in size. Put shortly: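 Inhibition of CITCO-driven (50 nM final) CYP2B6 reporter expression is measured in HepG2 cells stably carrying hCAR. Fifteen compound concentrations are applied for 24 h at 37 C, followed by luciferase luminescence.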

Test [11] has the same target. The test can be described thus: qHTS assay to identify small molecule agonists of the constitutive androstane receptor (CAR) signaling pathway (AID 1224839). Also: nearly all actives have a fitted effect of over 15% in size. Also: potency is read from the fitted curve at half-maximal effect. As to activation: series mostly up to about 92 µM. Put shortly: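 Double-stable HepG2 cells (hCAR, CYP2B6-2.2kb) seeded 4 h before compound addition. Exposure 24 h with 0.75 uM PK11195 final. Luciferase detected by ONE-Glo.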
Test [12] in a line: qHTS assay to identify small molecule antagonists of the estrogen related receptor signaling pathway with the pleiotropic PPARgamma coactivator (PGC) from Tox21 10K library - cell viability counter screen (AID 1224840; active = well fitted cell-killing curve with a large enough effect in the repeat runs, not every such curve was filed as active; also: nearly all actives have a fitted effect of over 40% in size). The method, boiled down:
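Readout: fluorescence intensity from CellTiter-Fluor after 30 min at 37 C/5% CO2. Preceded by 17.5 h treatment of PGC/ERR cells with DMSO-dissolved compounds, added 6 h post-seeding.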

Test [13] in a line: qHTS assay to identify small molecule antagonists of the estrogen related receptor signaling pathway with the pleiotropic PPARgamma coactivator (PGC) from Tox21 10K library (AID 1224841; call rule not given here; also: series mostly up to about 92 µM; actives are mostly falling curves and most rising ones were filed inactive; nearly all actives have a fitted effect of over 50% in size). Put shortly:
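One-Glo luminescence, measured after half an hour at room temperature, quantified reporter output of PGC/ERR cells. These had been plated at 2,000 per well, incubated 6 h, dosed with compounds in DMSO, then kept 18 h at 37 C.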

A short description of test [14]: qHTS assay to identify small molecule agonists of the estrogen related receptor signaling pathway with the pleiotropic PPARgamma coactivator (PGC) from Tox21 10K library (AID 1224842). Also: nearly all actives have a fitted effect of over 15% in size. The method, boiled down:
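Luminescence from One-Glo (30 min, room temperature) measured after PGC/ERR cells had 18 h at 37 C with pinned compound (23 nL in DMSO). Cells had been seeded at 2,000 per well and pre-incubated 6 h.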

Test [15] deals with Thyrotropin receptor (Homo sapiens) (UniProt P16473). The test can be described thus: qHTS assay to identify small molecule agonists of the thyroid stimulating hormone receptor (TSHR) signaling pathway (AID 1224843; calls by dose curve; also: nearly all actives have a fitted effect of over 45% in size; also: potency is read from the fitted curve at half-maximal effect). Put shortly:
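Agonist activity read as cAMP rise via d2/cryptate HTRF competition, 1 h room-temperature detection, in HEK293 cells expressing TSHR. Fifteen-point titrations, each run in triplicate, with a 30 min room-temperature incubation beforehand.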

Test [16] in a line: qHTS assay to identify small molecule agonists of the hypoxia (HIF-1) signaling pathway - cell viability counter screen (AID 1224844; calls by dose curve; also: nearly all actives have a fitted effect of over 50% in size). The method, boiled down:
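In this counter screen, HRE-bla ME-180 cell viability after 17 hrs of compound exposure at 37C was read by CellTiter-Glo luminescence, multiplexed with the beta-lactamase reporter measurement.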

Test [17] in a line: qHTS assay to identify small molecule agonists of H2AX (AID 1224845; active = well fitted activation curve with a large enough effect in the signal ratio in the repeat runs, not every such curve was filed as active; the % refers to the signal ratio). The method, boiled down: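 Phospho-H2AX Ser139 measured by HTRF (ex 320 nm; em 665 and 620 nm) after 24 hr antibody incubation. Compounds, 15 concentrations, 0.76% DMSO, were applied to CHO-K1 cells for 3hr at 37C before lysis.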
A short description of test [18]: qHTS assay to identify small molecule agonists of the hypoxia (HIF-1) signaling pathway (AID 1224846; active = well fitted activation curve with a large enough effect in the signal ratio in the repeat runs, not every such curve was filed as active; the % refers to the signal ratio). Put shortly:
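ME-180 HRE-bla reporter cells; compounds in DMSO, 17 h at 37C; read-out beta-lactamase via CCF4-AM FRET.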

“And” between values parts separate entries of the source, which are not always exact repeats. Equal values may be shown once. Results filed as inconclusive are left out. A structure can be active in one record and inactive in another. The source made the active and inactive calls. Unless noted, calls follow the shape of the dose curve; as a rule, active = well fitted curve in the direction sought with a large enough effect in the repeat runs; inconclusive = weak or mixed curves; inactive = no such curve, though single readings can be large; an effect the other way counts as inactive or inconclusive.

Sequence of Thyrotropin receptor (Homo sapiens) (P16473 whole entry, looked up): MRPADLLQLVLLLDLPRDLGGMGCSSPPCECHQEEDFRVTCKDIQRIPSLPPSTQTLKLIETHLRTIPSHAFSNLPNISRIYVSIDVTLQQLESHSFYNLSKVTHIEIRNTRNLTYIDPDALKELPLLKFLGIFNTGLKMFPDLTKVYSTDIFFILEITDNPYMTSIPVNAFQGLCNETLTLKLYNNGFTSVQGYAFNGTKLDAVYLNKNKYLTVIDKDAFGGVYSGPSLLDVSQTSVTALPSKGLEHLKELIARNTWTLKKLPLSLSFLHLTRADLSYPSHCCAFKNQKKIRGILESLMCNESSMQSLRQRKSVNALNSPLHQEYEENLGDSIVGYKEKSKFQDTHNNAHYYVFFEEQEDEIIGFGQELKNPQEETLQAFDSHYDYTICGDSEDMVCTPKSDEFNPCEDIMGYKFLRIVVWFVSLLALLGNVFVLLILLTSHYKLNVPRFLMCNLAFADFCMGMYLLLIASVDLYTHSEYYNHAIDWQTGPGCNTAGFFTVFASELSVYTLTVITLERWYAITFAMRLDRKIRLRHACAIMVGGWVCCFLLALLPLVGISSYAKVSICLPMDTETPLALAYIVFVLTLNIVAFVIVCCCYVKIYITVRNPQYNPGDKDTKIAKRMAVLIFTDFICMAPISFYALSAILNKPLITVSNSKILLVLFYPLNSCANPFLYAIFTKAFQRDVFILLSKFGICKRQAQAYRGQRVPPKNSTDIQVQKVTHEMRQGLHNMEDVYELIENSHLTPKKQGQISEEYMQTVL
Sequence of Retinoic acid receptor RXR-alpha (Homo sapiens) (P19793 whole entry, looked up): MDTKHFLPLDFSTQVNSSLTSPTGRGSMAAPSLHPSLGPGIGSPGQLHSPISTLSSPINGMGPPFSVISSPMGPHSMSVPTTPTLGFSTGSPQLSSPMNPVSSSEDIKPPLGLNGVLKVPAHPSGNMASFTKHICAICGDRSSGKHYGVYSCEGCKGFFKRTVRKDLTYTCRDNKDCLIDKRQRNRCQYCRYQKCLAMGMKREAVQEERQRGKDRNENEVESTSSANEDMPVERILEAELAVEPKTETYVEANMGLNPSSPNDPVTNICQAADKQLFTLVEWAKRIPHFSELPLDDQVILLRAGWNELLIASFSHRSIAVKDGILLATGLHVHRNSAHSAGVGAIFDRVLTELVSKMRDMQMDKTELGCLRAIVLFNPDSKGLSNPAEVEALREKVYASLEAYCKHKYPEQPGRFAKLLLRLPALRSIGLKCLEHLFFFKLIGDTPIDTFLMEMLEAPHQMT
Sequence of Nuclear receptor subfamily 1 group I member 3 (Homo sapiens) (Q14994 whole entry, looked up): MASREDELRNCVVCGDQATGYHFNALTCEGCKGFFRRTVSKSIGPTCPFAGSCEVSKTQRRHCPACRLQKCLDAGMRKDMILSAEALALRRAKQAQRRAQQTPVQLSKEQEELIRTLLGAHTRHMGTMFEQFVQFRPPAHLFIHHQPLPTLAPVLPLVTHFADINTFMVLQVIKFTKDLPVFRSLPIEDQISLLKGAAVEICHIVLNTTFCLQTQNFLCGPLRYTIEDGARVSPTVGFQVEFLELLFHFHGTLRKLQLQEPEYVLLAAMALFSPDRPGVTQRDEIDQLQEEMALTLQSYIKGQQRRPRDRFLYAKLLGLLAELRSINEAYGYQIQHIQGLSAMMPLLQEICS
Sequence of Luciferin 4-monooxygenase (Photinus pyralis) (P08659 whole entry, looked up): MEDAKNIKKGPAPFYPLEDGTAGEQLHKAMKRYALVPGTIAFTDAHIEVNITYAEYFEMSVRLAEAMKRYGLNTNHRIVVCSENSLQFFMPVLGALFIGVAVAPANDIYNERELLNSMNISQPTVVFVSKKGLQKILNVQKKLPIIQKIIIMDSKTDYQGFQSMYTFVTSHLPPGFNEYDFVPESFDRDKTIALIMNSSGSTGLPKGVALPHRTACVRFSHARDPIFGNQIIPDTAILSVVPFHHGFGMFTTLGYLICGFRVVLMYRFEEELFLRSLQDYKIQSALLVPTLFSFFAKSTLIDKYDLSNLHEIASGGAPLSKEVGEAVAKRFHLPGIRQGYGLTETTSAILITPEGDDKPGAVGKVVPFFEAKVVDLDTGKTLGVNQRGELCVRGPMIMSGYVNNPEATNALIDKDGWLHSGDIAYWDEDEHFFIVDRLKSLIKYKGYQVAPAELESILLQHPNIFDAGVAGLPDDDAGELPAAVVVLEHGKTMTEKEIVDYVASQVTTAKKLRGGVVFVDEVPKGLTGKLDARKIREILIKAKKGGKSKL

`CCC(O)OC(O)CC` (stereo unspecified): the Potency entry in test [1], in test [2], in test [4], in test [5], in [6] and in [7] was “inactive” throughout. The Potency result in test [8], in test [9], in test [10], in [11], in [12] and in [13] was “inactive” each time. The Potency result in test [15], in test [16] and in [17] was “inactive” throughout. In addition, the compound was called inactive in test [3], in [14] and in test [18].
Regarding `N[C@@H](Cc1cc(I)c(Oc2cc(I)c(O)c(I)c2)c(I)c1)C(=O)O`, the Potency result in test [1], in [2], in test [5], in test [6], in test [7] and in test [8] was “inactive” throughout. For the same compound, the Potency result in [9], in test [10], in test [11], in test [12], in test [13] and in test [15] was “inactive” each time. In addition, the Potency entry in test [16] and in test [17] was “inactive” each time. The result in test [3], in test [14] and in test [18] was inactive.
As for `CC(=O)CC(=O)Nc1ccccc1C`, the Potency result in test [1], in test [2], in test [4], in test [5], in [6] and in [7] was “inactive” each time. In addition, the Potency result in test [8], in [9], in [10], in test [11], in test [12] and in [13] was “inactive” throughout. The Potency result in test [16] and in [17] was “inactive” throughout. Further, the call in [3], in [14] and in test [18] was inactive. Also, the Potency in [15] was 9.8 µM (active) and inactive.
`c1ccc2scnc2c1`: the Potency entry in test [1], in [2], in [4], in test [5], in test [6] and in test [7] was “inactive” in each case. Also, the Potency entry in test [8], in test [9], in test [12], in test [15], in test [16] and in test [17] was “inactive” in each case. Besides, the outcome in [3] and in [18] was inactive.
`CC(=O)Nc1cccc(O)c1`: the Potency entry in test [1], in test [2], in [4], in test [5], in test [6] and in [7] was “inactive” throughout. Further, the Potency entry in [8], in [9], in test [10], in test [11], in test [12] and in [15] was “inactive” each time. The Potency result in test [16] and in test [17] was “inactive” throughout. Moreover, the result in [3] and in [18] was inactive.
`CCCCCCCC(=O)OC`: the Potency result in test [1], in [2], in test [6], in test [7], in test [8] and in test [9] was “inactive” throughout. The Potency entry in test [10], in test [11], in test [12], in test [15], in test [16] and in test [17] was “inactive” throughout. In addition, the call in test [3] and in test [18] was inactive.
In the case of `C=C(C)C(=O)Nc1ccc(Cl)c(Cl)c1`, the Potency result in test [1], in test [2], in [6], in [7], in test [8] and in test [9] was “inactive” throughout. Moreover, the Potency entry in [10], in [12], in test [15], in [16] and in test [17] was “inactive” in each case. Further, the call in test [3] and in test [18] was inactive. The Potency in [11] is 55 µM (active) and 48.4 µM (active).
As for `Cc1cccc(O)c1`, the Potency result in test [1], in [2], in test [6], in [7], in test [8] and in test [9] was “inactive” throughout. Moreover, the Potency entry in test [10], in test [11], in test [12], in test [13], in [16] and in test [17] was “inactive” each time. Also, the result in [3], in test [14] and in test [18] was inactive.
